Results published in PubChem BioAssay (NCI).
This is part of a sample that, as a whole, favours compounds with a hit. Of some 83,000 tested, about 20% had one in any assay.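 Cell lines were cultured in 96-well plates, exposed to a single compound concentration, and assessed for percent growth 48 hours later.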 Values without a mark were called inactive. Calls of active or inactive are those of the source. How the source made its calls: active means growth percent below 10; inactive means the rest.

Tests used:
Experiment in all cases: NCI-60 one-dose screen, 48 h (100 = growth as untreated, 0 = no growth, -100 = all killed)
Conditions in all cases: 10 µM unless noted
SR leukemia = tested on: SR leukemia
RPMI-8226 leukemia = tested on: RPMI-8226 leukemia
OVCAR-8 ovarian = tested on: OVCAR-8 ovarian
OVCAR-5 ovarian = tested on: OVCAR-5 ovarian
OVCAR-4 ovarian = tested on: OVCAR-4 ovarian
SK-OV-3 ovarian = tested on: SK-OV-3 ovarian
IGROV1 ovarian = tested on: IGROV1 ovarian
HS 578T breast = tested on: HS 578T breast
NCI/ADR-RES ovarian = tested on: NCI/ADR-RES ovarian
T-47D breast = tested on: T-47D breast
BT-549 breast = tested on: BT-549 breast
MDA-MB-435 melanoma = tested on: MDA-MB-435 melanoma
SW-620 colon = tested on: SW-620 colon
MCF7 breast = tested on: MCF7 breast
HCT-116 colon = tested on: HCT-116 colon
HCC-2998 colon = tested on: HCC-2998 colon
KM12 colon = tested on: KM12 colon
OVCAR-3 ovarian = tested on: OVCAR-3 ovarian

| SMILES | growth (SR leukemia) | growth (RPMI-8226 leukemia) | growth (OVCAR-8 ovarian) | growth (OVCAR-5 ovarian) | growth (OVCAR-4 ovarian) | growth (SK-OV-3 ovarian) | growth (IGROV1 ovarian) | growth (HS 578T breast) | growth (NCI/ADR-RES ovarian) | growth (T-47D breast) | growth (BT-549 breast) | growth (MDA-MB-435 melanoma) | growth (SW-620 colon) | growth (MCF7 breast) | growth (HCT-116 colon) | growth (HCC-2998 colon) | growth (KM12 colon) | growth (OVCAR-3 ovarian) |
| --- | --- | --- | --- | --- | --- | --- | --- | --- | --- | --- | --- | --- | --- | --- | --- | --- | --- | --- |
| COCCNc1ccc2ncc(C#Cc3cncc(C(=O)Nc4ccc(CN5CCN(C)CC5)c(C(F)(F)F)c4)c3)n2n1 | -6.69% (active) | -26.7% (active) | -5.34% (active) | 3.94% (active) | -10.6% (active) | -63% (active) | -12% (active) | -33.9% (active) | 43.9% | -7.3% (active) | -36.7% (active) | -24.8% (active) | -54.1% (active) | -30.7% (active) | -66.9% (active) | -23.6% (active) | -9.09% (active) | – |
| Cc1ccc(NC(=O)N[C@@H](Cc2cc(F)cc(F)c2)C(=O)NC2C(=O)N3C[C@H](O)C[C@H]3C(=O)N3CCCC[C@H]3C(=O)N[C@@H](CO)C(=O)N3C[C@H](C)C[C@H]3C(=O)O[C@H]2C)c(F)c1 (some centres undefined) | 40.6% | 17.6% | 44.1% | 43.8% | 29.8% | 33.7% | 60.6% | 40.1% | 107% | 32.5% | 43.5% | 23.1% | 44.6% | 18.1% | 18.1% | 31.2% | 45.3% | – |
| CCOc1ccc(C(=O)Nc2ncc(Cc3ccc(F)cc3)s2)cc1 | 19.6% | 25.5% | 22.1% | 34.1% | 54.1% | 36.2% | 40% | 1.23% (active) | 18.2% | 34.1% | 57.1% | -16.1% (active) | 26.1% | 19.1% | 13.2% | 15.5% | 16.7% | – |
| COc1cc2oc(-c3cccc(N)c3)cc(=O)c2c(OC)c1OC | 87.2% | 97.8% | 98.7% | 101% | 99.7% | 125% | 107% | 115% | 106% | 97.8% | 116% | 103% | 112% | 96.3% | 111% | 110% | 103% | – |
| CCOC(=O)c1c(Nc2ccccc2)nn2c(-c3ccccc3)ccnc12 | 74.4% | 30.7% | 96.1% | 93.4% | 95.9% | 102% | 110% | 91.9% | 87.6% | 91% | 145% | 96.1% | 105% | 91.8% | 86.7% | 97.1% | 88.9% | – |
| O=C(Cn1c(-c2ccccc2)nc2cc(Cl)c(Cl)cc21)N=Nc1c(O)[nH]c2ccc(Cl)cc12 | 67.9% | 59% | 83.5% | 80.5% | 77.9% | 85.6% | 87.9% | 81.3% | 72.3% | 61.5% | 56.2% | 83.2% | 81.9% | 71.8% | 53.4% | 86% | 73.8% | – |
| CN1CCC(n2cc(Nc3ncc4c(=O)n(-c5c(Cl)cccc5Cl)cc(Br)c4n3)cn2)CC1 | -21.4% (active) | 20.7% | 6.91% (active) | 43.5% | 33.8% | 32.7% | 15% | 45.1% | 34% | 37% | 57.5% | 5.4% (active) | 20.5% | 18.7% | 5.66% (active) | 31% | 14.8% | – |
| CCOC(=O)c1c(Nc2ccccc2)nn2c(-c3ccc(OC)cc3)ccnc12 | 76.7% | 75.1% | 94.3% | 90.9% | 98.7% | 101% | 101% | 79.7% | 88.1% | 75.1% | 127% | 90.4% | 95.1% | 89.9% | 71.7% | 95.7% | 73.9% | – |
| COc1ccc(CCN2C(=O)CSC2=S)cc1 | 65.8% | 33.3% | 102% | 95.7% | 92.8% | 111% | 109% | 99.4% | 98.4% | 50.7% | 112% | 77.6% | 61.3% | 24.2% | 84.6% | 110% | 6.12% (active) | – |
| COc1ccc(C2c3sc4c(C)cccc4c3Oc3nc(CC(=O)Nc4ccccc4)[nH]c(=O)c32)cc1 (centres undefined) | 62.7% | 89.5% | 99.8% | 88.7% | 65% | 85.8% | 47.9% | 87.8% | 38.7% | 84.4% | – | 33.7% | 74.9% | 55.6% | 73.6% | 93.8% | 92.7% | 93.9% |
| NS(=O)(=O)c1ccc(Nc2nc(SCC(=O)c3ccc(Cl)cc3)nc3c2CCCC3)cc1 | 26.9% | 42.8% | 52.3% | 88.3% | 47.7% | 101% | 84.8% | 44.6% | 74.6% | 13.5% | 67.3% | 54.4% | 40.5% | 25.4% | 36.8% | 21.6% | 19.6% | – |
| COc1ccc([C@@H]2[C@@H](O)C(=O)N2c2cc(OC)c(OC)c(OC)c2)cc1F | 8.72% (active) | 21.5% | -5.69% (active) | 31.5% | 63.2% | 28.3% | 18.9% | -2.79% (active) | -6.67% (active) | 68% | -18.5% (active) | -12% (active) | 22.5% | 9.59% (active) | 2.32% (active) | 5.15% (active) | 6.09% (active) | – |
| CN(C)CCCOc1ccc2c(c1)CN(C(=O)c1cc(C(=O)N3Cc4cccc(F)c4C3)ccc1O)C2 | 96.8% | 98.9% | 101% | 108% | 99% | 112% | 113% | 92.9% | 107% | 100% | 125% | 103% | 105% | 83.2% | 106% | 114% | 106% | – |
| O=C(CSc1nc2ccccc2c(=O)n1-c1ccccc1)Nc1cccc(C(=O)/C=C/c2ccccc2Cl)c1 | 89.2% | 68.5% | 99.5% | 108% | 102% | 115% | 107% | 106% | 104% | 91.2% | 118% | 97.9% | 91.7% | 54.1% | 20.2% | 108% | 100% | – |
| N#C/C(=C\c1ccc(-c2ccc(Cl)cc2Cl)o1)c1ccc(F)cc1 | 90.5% | 85% | 93.8% | 92.2% | 80.4% | 81.9% | 86.5% | 89.9% | 93.7% | 78.8% | 112% | 93.7% | 93.5% | 66.9% | 88.1% | 105% | 94.2% | – |
| CCOC(=O)c1c(Nc2ccccc2)nn2c(-c3cccs3)ccnc12 | 63.5% | 66.2% | 92.2% | 90.3% | 91.7% | 83.2% | 91.3% | 90.2% | 87.4% | 79.2% | 109% | 87.5% | 88.7% | 90.5% | 78% | 100% | 82.1% | – |
| COc1ccc2[nH]cc(-c3csc4nc(-c5ccccc5)cn34)c2c1 | 20.1% | 5.78% (active) | 24.1% | 46.2% | 56.5% | 16.1% | 41.6% | -3.7% (active) | 5.97% (active) | 30.7% | 45.8% | -47.7% (active) | 25.1% | 11.5% | 4.36% (active) | 6.03% (active) | 11.6% | – |
